From PubChem BioAssay
Pf apPOL inh: Pf-apPOL DNA polymerase inhibition. Recombinant Pf-apPOL, molecular beacon fluorescence, 1.5 h. inhibition, % at 10 µM. 210,000 tested, 0.25% active. AID 1794808
mHTT-CaM PPI inh: inhibitors of human mutant huntingtin-calmodulin interaction; P42858; AlphaScreen His-mHTT/GST-CaM binding, luminescence; inhibition, % at 15 µM; 190,000 tested, 3.6% active; AID 1671202;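 also: 0% = both proteins with DMSO and 100% = one protein alone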
Starred values were filed as active, the others as inactive; . = not tested or not shown; ! = a repeat was not active. The list is not random: actives were taken first. Their share in the collection is about 3.5%. Rule as the data show it: active = inhibition above about 50%; inactive = the rest.

SMILES | Pf apPOL inh | mHTT-CaM PPI inh
Cc1ccc(-c2nc3ccccc3s2)cc1NC(=O)c1ccco1 | -7 | 0
Cc1c(Cl)c(C)c([N+](=O)[O-])c(O)c1C=Nc1cccc(O)c1 | 1 | 76*
COc1ccc(NC(=O)Cn2cnc(-c3ccc(F)cc3)cc2=O)c(OC)c1 | -4 | -7
Cc1ccc(/C=C(\C#N)c2[nH]nc(N)c2C#N)cc1 | -1 | 31
CC(C)Oc1ccccc1-c1nc(C(=O)N(C)C(C)C)cs1 | -3 | -5
CCCc1c(C)nc2c(C(=O)NCc3ccc(C)cc3)c[nH]n2c1=O | 10 | 21
CC1CCCC(C)N1CC(O)COc1ccc(C23CC4CC(CC(C4)C2)C3)cc1 (centres undefined) | 0 | 100*
O=C(NC1=NCCS1)c1ccc2nc(-c3ccco3)c(-c3ccco3)nc2c1 | -4 | 72*
CCN(CC)c1ccc(/C=C2/C(=O)N(c3ccc(Cl)c(C(=O)O)c3)N=C2C)cc1 | -2 | 59*
COCCNC(=O)C1CCN(c2ncccc2-c2nc(-c3cccc(Cl)c3)no2)CC1 | -1 | -6
Cc1cccc(CN2CCc3nc(N4CCC(C)CC4)ncc3C2)c1 | -1 | 13
Cc1cc(Cl)ccc1NC(=O)CSc1cccc2cccnc12 | -6 | 18
O=C(Nc1ccccc1Cl)c1ccccc1 | 0 | -12
COc1ccc(C2Nc3ccccc3C(=O)N2Cc2ccco2)cc1COc1ccc(Cl)cc1 (centres undefined) | 8 | 55*
Cc1ccc(-c2c(C(=O)NCc3ccccc3)oc(=O)c3ccccc23)cc1 | 3 | -5
CC(=O)N(C)c1ccc(OCC(O)Cn2c3ccccc3c3ccccc32)cc1 (centres undefined) | -10 | 73*
N#CC1=C(N)SC(N)=C(C#N)C1c1cccs1 | -6 | 63*!
CCN(C(=O)c1ccc2[nH]c3c(c2c1)CN(C(C)=O)CC3)c1cccc(C)c1 | -4 | 84*
Cc1cccc(-n2nnc(C(=O)NC(C)C)c2N)c1 | -4 | -4
CCOC(=O)c1ccc(Oc2c(C(F)(F)F)oc3c(CN4CCCCC4)c(O)ccc3c2=O)cc1 | 3 | 23
O=C(Nc1cccc2ccc(-n3ccnc3)nc12)c1ccsc1 | -6 | 51*
Cc1cccc[n+]1C1C(c2ccc([N+](=O)[O-])cc2)C(C#N)=C(C(C#N)C#N)NC1(O)C1CC1 (centres undefined) | -1 | 1
COc1cccc2sc(Nc3nc4ccc(S(C)(=O)=O)cc4s3)nc12 | -252 | -36
CC(=O)NC(c1cccs1)c1cc([N+](=O)[O-])c2cccnc2c1O (centres undefined) | 0 | 100*
NNc1nnc(-c2ccccc2)c2ccccc12 | 2 | 68*
SMILES | Pf apPOL inh | mHTT-CaM PPI inh
COc1ccc(C(/C=C2\N(C)c3ccccc3C2(C)C)C[N+](=O)[O-])cc1 (centres undefined) | 0 | 50
Cc1cccc(C(=O)N2N=C(c3ccc(Br)cc3)CC2(O)C(F)(F)F)c1 (centres undefined) | 1 | 97*
Cc1ccccc1-c1cc(-c2ccccc2O)n[nH]1 | -4 | 52*
O=C(NC(Nc1ccc(Cl)cc1)C(Cl)(Cl)Cl)c1ccco1 (centres undefined) | 4 | 3
Cc1ccc(OCC(=O)N2CCCCC2CCN2CCCCC2)cc1C (centres undefined) | -7 | 54*
COc1cccc(CC(=O)Nc2cc(C)n(-c3ccc(C#N)cc3)n2)c1 | -7 | 12
CC(=O)c1ccc(NC(=O)c2cc3ccccc3o2)cc1 | -1 | 0
N#Cc1cnn2cc(-c3[nH]ncc3[N+](=O)[O-])cnc12 | . | -2
O=C(CCN1CCCC1)Nc1cccc(Br)c1 | -3 | -4
CCn1cc(C2=CCN(S(=O)(=O)c3cccc(F)c3)CC2)c2cccnc21 | -3 | 22
CCCNC(=O)N1CCc2c(c(COCc3cccc(F)c3)nn2C)C1 | -6 | 4
Cc1ccc(NC(=O)COc2ccc([N+](=O)[O-])cc2)cc1C | 4 | -10
O=c1/c(=C/c2ccccc2)sc2nc(-c3cccs3)nn12 | -12 | 4
CCC(=O)N1CCN(c2ccc(Cl)cc2C)C(=O)C1C (centres undefined) | 0 | -5
O=C(NCCCN1CCOCC1)c1c(O)c2cccc3c2n(c1=O)CC3 | 1 | 12
O=C1CN(C(=O)c2ccc(F)cc2)C(c2ccc(F)cc2)c2cc(Br)ccc2N1 (centres undefined) | -3 | 35
CCOc1ccccc1NC(=O)c1c(NCc2sccc2C)sc2c1CCC2 | -17 | 41
CC1=NOC(=O)/C1=C/c1ccc(OCc2ccccc2F)c(Cl)c1 | -9 | 2
CNC(=O)c1sc(-n2cccc2)nc1C | -4 | 3
CCCCNC(=O)CSc1nc2ccccc2nc1Cc1cccc([N+](=O)[O-])c1 | -2 | -2
O=C(Nc1cccc(F)c1)c1ccc(N2CCC(NCc3ccccc3O)C2)nc1 (centres undefined) | -2 | 9
O=C(CCc1nc2ccccc2n(Cc2c(F)cccc2Cl)c1=O)NCc1ccccc1 | -7 | 55*
Cn1c(N2CCC(C(=O)N3CCN(c4ccccn4)CC3)CC2)cc(=O)n(C)c1=O | -4 | 29
Clc1cccc(C2CC(c3ccc(I)cc3)Nc3ncnn32)c1 (centres undefined) | -3 | 51*
Cc1cc(/C=C2\SC(=O)N(Cc3ccc(F)cc3)C2=O)c(C)n1C | -3 | 8
SMILES | Pf apPOL inh | mHTT-CaM PPI inh
Nc1c(C(=O)Nc2ccc(Cl)cc2Cl)sc2[nH]c(=O)c(C(=O)O)cc12 | 6 | 7
COc1ccccc1C(=O)N1CCc2c(c(C(=O)NCc3ccc(F)cc3)nn2C)C1 | -12 | 71*
CCCC(=O)NC(c1ccc(C(C)C)cc1)c1cc([N+](=O)[O-])c2cccnc2c1O (centres undefined) | -2 | 51*
O=C1CCN(CCc2ccccc2)CCN1[C@H](CSc1ccc(Br)cc1)c1ccccc1 | -4 | 21
COc1ccc(N2CC(c3nnc(NC(=O)c4ccc(C(C)(C)C)cc4)o3)CC2=O)cc1 (centres undefined) | -3 | 8
COc1ccc(OCC2c3cc(OC)c(OC)cc3CCN2C(=O)c2ccc(OC)cc2)cc1 (centres undefined) | -1 | 57*
COc1ccc(C(=O)N2CCN(c3ccc(Cl)cc3Cl)C(=O)C2C)cc1 (centres undefined) | -7 | 3
CC(=O)N1CCN(S(=O)(=O)c2ccc(C)cc2)C1c1ccccc1 (centres undefined) | -5 | -5
C=CCNC(=O)C1CCCN(c2ccc(NC(=O)c3cccs3)cn2)C1 (centres undefined) | -3 | 17
Cc1ccc(-c2cn3c(C(=O)Nc4nc(C)cs4)csc3n2)cc1 | -9 | 40
CC(C)(C)C(=O)N1CCCC(C(=O)N2CCOCC2)C1 (centres undefined) | -1 | -3
Cc1ccc(C)c(C(=O)N(CCn2cccn2)c2nc3c(F)cccc3s2)c1 | -6 | -11
COc1ccc(N=C2C(=O)Nc3ccc(Cl)cc32)cc1 | -4 | 26
CC(=O)C1=C(O)C(=O)N(c2ccccn2)C1c1ccc([N+](=O)[O-])cc1 (centres undefined) | 2 | 2
O=c1cc2oc3cc(O)c(O)cc3c(-c3ccccc3)c-2cc1O | 8 | 69*
Cc1ccc2c(c1)c1c(n2CC(O)CNCc2ccco2)CCCC1 (centres undefined) | 0 | 55*
Cn1ccnc1SCC(=O)N1c2ccccc2Sc2ccc(C(F)(F)F)cc21 | -1 | 53*
COc1ccc(N2CC(c3nnc(NC(=O)c4ccc(C)cc4)o3)CC2=O)cc1 (centres undefined) | -1 | 50*
CCOc1ccc(N2COc3ccc(OC)cc3C2)cc1 | -5 | 51*
